A selection: hits, their analogues and other compounds. The true share with any hit is near 2.9%.
IP6K1 inhibitor: blocks human inositol hexakisphosphate kinase 1 | Q92551 | activity change, % (series mostly up to about 58 µM) | IP6K1 kinase, ADP-Glo luminescence, 2 h; active compounds read low | 0.81% of 140,000 active; in the data active = activity change below about -25%; also: % is scaled to controls: 0 for no effect and ±100 for the full control effect
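ADP-Glo luminescence measures ADP made by human IP6K1 during a 2 h RT reaction with ATP/IP6 (mix at 1.3 mM/130 uM); top library doses 57.5 and 19.1 uM final.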
HEK293 viab: reduces viability of HEK-293 SNCA reporter cells. HEK-293-SNCA-luc viability, GF-AFC fluorescence, 24 h. AID 1671193. Potency, µM (doses to about 57.1 µM), inactives show at the highest dose activity change, negative = cytotoxicity, hits mostly cytotoxic. 0.12% of 150,000 active;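 also: potency is read from the fitted curve at half-maximal effect; 0% = DMSO-treated cells and -100% = medium-only wells without cells; nearly all actives have a fitted effect of over 30% in size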
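HEK-293-SNCA-luc cells (1500/well) plated 24 h, then exposed 24 h to a dilution series; GF-AFC added 30 min at 37C, fluorescence 405/540 nm; normalised to medium-only and DMSO wells, Hill fit.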
KDM5B inhibitor: inhibitors of human KDM5B histone demethylase; Q9UGL1; KDM5B demethylase, FDH-coupled NADH fluorescence (FDH is formaldehyde dehydrogenase); Potency, µM (series often up to 57.7 µM), most hits filed as inhibitors; 2.6% of 220,000 active; also: potency is read from the fitted curve at half-maximal effect; 0% is about no effect; nearly all actives have a fitted effect of over 70% in size
Target sequence (Q9UGL1 whole entry, looked up): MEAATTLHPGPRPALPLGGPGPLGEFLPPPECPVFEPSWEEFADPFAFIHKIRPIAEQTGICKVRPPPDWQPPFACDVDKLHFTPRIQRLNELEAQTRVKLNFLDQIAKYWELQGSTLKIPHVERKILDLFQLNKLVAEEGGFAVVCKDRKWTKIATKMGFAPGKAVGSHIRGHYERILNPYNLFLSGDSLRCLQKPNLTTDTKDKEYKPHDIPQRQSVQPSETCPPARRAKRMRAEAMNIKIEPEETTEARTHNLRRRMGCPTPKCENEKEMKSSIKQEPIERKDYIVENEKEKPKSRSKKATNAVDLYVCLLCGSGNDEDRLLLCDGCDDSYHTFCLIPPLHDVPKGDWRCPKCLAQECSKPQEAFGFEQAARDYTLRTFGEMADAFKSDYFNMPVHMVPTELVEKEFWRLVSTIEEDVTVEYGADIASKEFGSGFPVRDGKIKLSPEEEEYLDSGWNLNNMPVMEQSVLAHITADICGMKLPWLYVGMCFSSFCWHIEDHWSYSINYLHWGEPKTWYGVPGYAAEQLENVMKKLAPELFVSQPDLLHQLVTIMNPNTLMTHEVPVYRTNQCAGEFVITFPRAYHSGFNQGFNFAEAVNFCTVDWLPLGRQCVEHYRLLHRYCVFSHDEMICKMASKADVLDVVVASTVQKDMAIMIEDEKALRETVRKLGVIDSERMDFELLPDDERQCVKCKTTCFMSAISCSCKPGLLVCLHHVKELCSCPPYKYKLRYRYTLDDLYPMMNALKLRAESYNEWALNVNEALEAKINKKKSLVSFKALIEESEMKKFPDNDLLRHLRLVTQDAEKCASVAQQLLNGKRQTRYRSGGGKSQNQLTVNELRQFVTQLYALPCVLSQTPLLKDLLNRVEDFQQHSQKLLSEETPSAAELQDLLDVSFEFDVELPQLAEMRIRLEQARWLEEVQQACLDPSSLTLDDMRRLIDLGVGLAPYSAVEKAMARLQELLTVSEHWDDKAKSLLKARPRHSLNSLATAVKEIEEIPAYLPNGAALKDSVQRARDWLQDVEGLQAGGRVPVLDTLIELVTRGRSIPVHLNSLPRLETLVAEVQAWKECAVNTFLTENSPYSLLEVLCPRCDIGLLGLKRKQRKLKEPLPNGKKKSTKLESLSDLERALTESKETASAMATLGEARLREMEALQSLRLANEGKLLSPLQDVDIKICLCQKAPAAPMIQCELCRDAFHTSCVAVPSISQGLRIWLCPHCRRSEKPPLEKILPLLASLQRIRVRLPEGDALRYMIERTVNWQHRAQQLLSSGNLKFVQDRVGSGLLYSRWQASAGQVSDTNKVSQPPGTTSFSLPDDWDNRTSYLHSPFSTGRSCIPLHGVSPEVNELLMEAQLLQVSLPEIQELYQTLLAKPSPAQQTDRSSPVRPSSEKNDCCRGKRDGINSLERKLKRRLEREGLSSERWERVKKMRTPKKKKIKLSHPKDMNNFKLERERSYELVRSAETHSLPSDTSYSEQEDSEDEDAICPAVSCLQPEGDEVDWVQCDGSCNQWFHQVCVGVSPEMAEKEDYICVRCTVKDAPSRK
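Here, H3K4me3 peptide (12.5 µM in substrate mix) is demethylated by KDM5BΔAP, 200 nM final, after 10 min compound exposure. Formaldehyde product is coupled through FDH (0.25 U/mL in mix) to NADH fluorescence; 30-min ΔRFU feeds dose-response curves.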
SNCA expr inh: SNCA gene expression inhibition; 0.17% of 140,000 active; HEK-293 SNCA-luciferase knock-in, luminescence, 24 h; Potency, µM (series often up to 57.2 µM), without a hit: top-dose activity change, negative = inhibition, hits mostly inhibitors;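 also: potency is read from the fitted curve at half-maximal effect; plate controls were DMSO cells for no effect and cell-free wells for full effect; nearly all actives have a fitted effect of over 45% in size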
Starred values were filed as active, the others as inactive; [ ] = another dose, or the depositor's remark. Unless noted, calls follow the shape of the dose curve; as a rule, active = well fitted curve in the direction sought with a large enough effect; inconclusive = small, poorly fitted or top-dose-only effect, or another doubt; inactive = no such curve, though single readings can be large; an effect the other way counts as inactive or inconclusive.

O=C(NCCN1CCOCC1)c1ccc2nccn2c1 was read as IP6K1 inhibitor 17, HEK293 viab 1%[87.6 µM] and SNCA expr inh -1%[87.6 µM].
COC(=O)c1ccc(CNC(=O)CCc2ncc(-c3ccccc3F)o2)cc1 was read as KDM5B inhibitor inactive.
O=c1cc(N2CCOCC2)oc2c(-c3ccccc3Oc3ccccc3)nccc12 was read as IP6K1 inhibitor -18, HEK293 viab inconclusive, KDM5B inhibitor inconclusive and SNCA expr inh 25%[87.6 µM].
`Cn1nc(-c2nncn2CC2CC2)c2c1CCN(C(=O)c1cn[nH]c1-c1ccccc1)C2` gave IP6K1 inhibitor -7, HEK293 viab 7%, KDM5B inhibitor inactive and SNCA expr inh -22%.
`Cc1cccc(NC(=O)Nc2ccc(C)n(CC(=O)O)c2=O)c1` gave IP6K1 inhibitor 6, HEK293 viab 15%, KDM5B inhibitor 20µM* and SNCA expr inh -7%.
`COc1cc2nc(Cl)nc(N)c2cc1OC` gave IP6K1 inhibitor 8, HEK293 viab -10%[23.9 µM] and SNCA expr inh -19%[25.6 µM].
`O=C1CC2(CCN(Cc3cccnc3)CC2)Oc2ccccc21` gave IP6K1 inhibitor 0, HEK293 viab 3%[87.6 µM], KDM5B inhibitor 35µM* and SNCA expr inh 23%[87.6 µM].
Screening CN(C)C(=O)c1ccc2nccn2c1 returned IP6K1 inhibitor -8, HEK293 viab 2%[87.6 µM], KDM5B inhibitor 126µM* and SNCA expr inh -16%[87.6 µM].
Screening CCN(CC)S(=O)(=O)c1ccc2c(c1)N(CC(=O)N1CCN(c3ccc(F)cc3)CC1)C(=O)CO2 returned IP6K1 inhibitor -2, HEK293 viab inconclusive, KDM5B inhibitor inactive and SNCA expr inh -3%.
`CC(C)C(NC(=O)c1n[nH]c(=O)c2ccccc12)c1ccc(F)cc1` (centres undefined) gave KDM5B inhibitor inactive.
For CN1CCC(NC(=O)C2(C)CCc3cnc(N4CCOCC4)nc32)CC1 (centres undefined) the results were IP6K1 inhibitor 9, HEK293 viab 13%[87.6 µM], KDM5B inhibitor 35µM* and SNCA expr inh inconclusive.
For COc1ccc(C)cc1NC(=O)CSc1nnc(CN2CCCCC2)n1-c1ccc(F)cc1 the results were KDM5B inhibitor inactive.
`CN(C)[C@H]1CCCCN(C(=O)CCc2ccc(-c3ccc(Cl)cc3)[nH]2)C1` gave IP6K1 inhibitor -7, HEK293 viab -19%, KDM5B inhibitor 32µM* and SNCA expr inh 17%.
CNC(=O)c1cccc(-c2cnc(Nc3ccccc3)c3c2CCO3)c1 was read as IP6K1 inhibitor -18, HEK293 viab -17%[87.6 µM], KDM5B inhibitor 32µM* and SNCA expr inh 172%[87.6 µM].
Screening Cc1cn2nc(C(=O)NCc3ccccc3C(F)(F)F)cc2c(N2CCCC2)n1 returned IP6K1 inhibitor 15, HEK293 viab -12%, KDM5B inhibitor 14µM* and SNCA expr inh -13%.
`CCOC(=O)c1cccnc1N1C[C@H]2OC(=O)N(Cc3ccccn3)[C@H]2C1` gave IP6K1 inhibitor 17, HEK293 viab 12%, KDM5B inhibitor 28µM* and SNCA expr inh 26%.
For O=C(NCc1nnc2c(-c3nc(C4CC4)no3)cccn12)C1CCCC1 the results were IP6K1 inhibitor 1, HEK293 viab -3%, KDM5B inhibitor 28µM* and SNCA expr inh -9%.
Screening Cc1cccc(C)c1-c1nc(C(=O)N2CCC(C#N)CC2)n2ccccc12 returned IP6K1 inhibitor -23, HEK293 viab 1%, KDM5B inhibitor 100µM* and SNCA expr inh 1%.
For CC(C)C[C@@H]1N[C@H](C(=O)N2CCOCC2)Cc2cn(CC3CC3)c3cccc1c23 the results were IP6K1 inhibitor -7, HEK293 viab -4%[87.6 µM], KDM5B inhibitor 35µM* and SNCA expr inh 9%[87.6 µM].
`Cc1noc(C)c1-c1cc2c(cc(-c3ccccc3)n2C)c(N2CCOCC2)n1` gave IP6K1 inhibitor -16, HEK293 viab -15%[87.6 µM], KDM5B inhibitor 22µM* and SNCA expr inh -14%[87.6 µM].
For COc1ccc(-c2cc3c(=O)n(CCNC(=O)Cc4ccsc4)ccn3n2)cc1 the results were IP6K1 inhibitor -7, HEK293 viab inconclusive, KDM5B inhibitor 28µM* and SNCA expr inh -20%.
Clc1ccc(-c2cnc([C@@H]3COCCN3C3CCCCC3)[nH]2)s1 was read as IP6K1 inhibitor 5, HEK293 viab inconclusive, KDM5B inhibitor inconclusive and SNCA expr inh inconclusive.
`Cc1ccc(C(=O)N2CCN(Cc3ccccc3-c3ccc(C)c(Cl)c3)CC2)cc1` gave IP6K1 inhibitor -10, HEK293 viab 3%[12.5 µM] and SNCA expr inh -21%.
Screening COc1ccc(-c2ccc(Cn3ccnc3)cn2)c2ccc(C)nc12 returned IP6K1 inhibitor -3, HEK293 viab -8%, KDM5B inhibitor 25µM* and SNCA expr inh 9%.
`C[S+](=O)([O-])Nc1cccc(-c2cc(-c3cccnc3)c3cncn3c2)c1` gave IP6K1 inhibitor -11, HEK293 viab -9%[87.6 µM], KDM5B inhibitor 35µM* and SNCA expr inh 2%[87.6 µM].
O=C(Nc1ccc(F)cc1)c1ccc(Cn2ccn3nc4c(c3c2=O)CCCC4)cc1 was read as IP6K1 inhibitor 0, HEK293 viab 9%, KDM5B inhibitor inconclusive and SNCA expr inh -2%.
For Nc1cccn2nc(-c3ccccc3)nc12 the results were IP6K1 inhibitor 12, HEK293 viab 1%, KDM5B inhibitor 28µM* and SNCA expr inh 165%.
Cc1ccc(-c2cc3c(=O)n(CCNC(=O)Cc4cccc(F)c4)ccn3n2)cc1C was read as IP6K1 inhibitor -2, HEK293 viab -5%, KDM5B inhibitor inconclusive and SNCA expr inh 21%.
For CC#CCn1cc2c3c(cccc31)[C@H](CC(C)C)N[C@H](C(=O)NCCN(C)C)C2 the results were IP6K1 inhibitor -11, HEK293 viab -12%[87.6 µM], KDM5B inhibitor inconclusive and SNCA expr inh -10%[87.6 µM].
CCC#CCN1Cc2cc(OC)ccc2N(CC(O)COc2ccccc2)CCC1=O (centres undefined) was read as IP6K1 inhibitor 2.
CC1(C(=O)NC2CCOCC2)CCCc2cnc(Nc3ccccc3)nc21 (centres undefined) was read as IP6K1 inhibitor 6, HEK293 viab -26%[87.6 µM], KDM5B inhibitor inactive and SNCA expr inh -10%[87.6 µM].
`O=[S+]([O-])(NC1CCN(c2nc3ncccc3o2)CC1)c1cccs1` gave IP6K1 inhibitor -2, HEK293 viab 5%, KDM5B inhibitor 22µM* and SNCA expr inh -8%.
For O=C1OC(C(=O)Nc2cccc3ncccc23)Cc2ccccc21 (centres undefined) the results were KDM5B inhibitor inactive.
COc1ccc(-c2cc(C(=O)NC3CCCCC3)c3cnn(C)c3n2)cc1 was read as IP6K1 inhibitor 0, HEK293 viab -1% and SNCA expr inh -16%.
COc1ccccc1CCNC(=O)C1CC(=O)N(c2n[nH]c3cccc(F)c23)C1 (centres undefined) was read as IP6K1 inhibitor 8, HEK293 viab -5%, KDM5B inhibitor 22µM* and SNCA expr inh -18%.
Screening O=C(NCc1nnc2ccc(-c3ccccc3)nn12)c1ccc(F)cc1 returned IP6K1 inhibitor 9, HEK293 viab -14%, KDM5B inhibitor 32µM* and SNCA expr inh -19%.

Screening results as filed in PubChem.
